# Test results reported in paper PMC7862700, “An all-to-all approach to the identification of sequence-specific readers for epigenetic DNA modifications on cytosine”.
# Tests used:
# Assay in all cases: DAPPL (digital affinity profiling via proximity ligation, sequencing); 10 mM Tris-HCl pH 7.5, 50 mM NaCl, 1 mM DTT, 4% glycerol, room temperature, 30 min; GST-TFs on glutathione beads, 16-mer random dsDNA library, 0.1% formaldehyde crosslink after washing; high values mean tight binding
# FLI1 = biological target: T1, FLI1 (Homo sapiens, UniProt Q01543 1-452); conditions: protein: recombinant; tags: N-terminal GST; dsDNA, one strand shown
# T1 sequence: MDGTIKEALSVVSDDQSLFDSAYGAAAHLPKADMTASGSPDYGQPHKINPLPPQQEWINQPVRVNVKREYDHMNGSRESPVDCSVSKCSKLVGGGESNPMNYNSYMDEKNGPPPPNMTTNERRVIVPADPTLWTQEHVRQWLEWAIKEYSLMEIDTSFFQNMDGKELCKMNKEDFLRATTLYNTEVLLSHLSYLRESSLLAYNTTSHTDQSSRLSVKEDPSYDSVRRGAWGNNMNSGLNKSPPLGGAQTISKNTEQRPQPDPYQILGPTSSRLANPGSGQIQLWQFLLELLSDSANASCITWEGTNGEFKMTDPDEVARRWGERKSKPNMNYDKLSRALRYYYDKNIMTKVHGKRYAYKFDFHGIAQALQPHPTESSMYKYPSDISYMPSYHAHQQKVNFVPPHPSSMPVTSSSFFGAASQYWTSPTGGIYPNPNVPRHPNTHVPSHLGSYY
# Summary of the method: (§1)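 Human transcription factors were made in yeast as GST fusions, captured on glutathione beads and barcoded with DNA. With a tag-only sample included, the pool was incubated with 200 nmole of a random double-stranded 16-mer DNA library in Tris/NaCl/DTT/glycerol buffer at room temperature for 30 min, then crosslinked with 0.1% formaldehyde after washing, ligated by proximity, amplified and sequenced. For binding signal, each hexamer's read frequency for a factor is divided by its frequency for the tag-only sample.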
# ELK1 = biological target: T2, ELK1 (Homo sapiens, UniProt P19419 1-428); conditions: protein: recombinant; tags: N-terminal GST; dsDNA, one strand shown
# T2 sequence: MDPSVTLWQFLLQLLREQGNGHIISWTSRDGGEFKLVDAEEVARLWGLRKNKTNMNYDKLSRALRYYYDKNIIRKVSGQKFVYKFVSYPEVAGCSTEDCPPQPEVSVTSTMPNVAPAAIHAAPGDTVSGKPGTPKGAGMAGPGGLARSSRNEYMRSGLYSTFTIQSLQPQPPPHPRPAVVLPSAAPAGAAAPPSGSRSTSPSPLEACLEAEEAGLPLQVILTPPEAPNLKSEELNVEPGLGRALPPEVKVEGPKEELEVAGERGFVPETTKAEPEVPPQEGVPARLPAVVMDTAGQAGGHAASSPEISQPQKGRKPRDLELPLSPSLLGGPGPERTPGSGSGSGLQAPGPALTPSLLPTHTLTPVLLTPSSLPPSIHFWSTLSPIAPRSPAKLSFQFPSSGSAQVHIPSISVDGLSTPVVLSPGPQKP
# Summary of the method: as §1
# GABPA = biological target: T3, GABPA (Homo sapiens, UniProt Q06546 1-454); conditions: protein: recombinant; tags: N-terminal GST; dsDNA, one strand shown
# T3 sequence: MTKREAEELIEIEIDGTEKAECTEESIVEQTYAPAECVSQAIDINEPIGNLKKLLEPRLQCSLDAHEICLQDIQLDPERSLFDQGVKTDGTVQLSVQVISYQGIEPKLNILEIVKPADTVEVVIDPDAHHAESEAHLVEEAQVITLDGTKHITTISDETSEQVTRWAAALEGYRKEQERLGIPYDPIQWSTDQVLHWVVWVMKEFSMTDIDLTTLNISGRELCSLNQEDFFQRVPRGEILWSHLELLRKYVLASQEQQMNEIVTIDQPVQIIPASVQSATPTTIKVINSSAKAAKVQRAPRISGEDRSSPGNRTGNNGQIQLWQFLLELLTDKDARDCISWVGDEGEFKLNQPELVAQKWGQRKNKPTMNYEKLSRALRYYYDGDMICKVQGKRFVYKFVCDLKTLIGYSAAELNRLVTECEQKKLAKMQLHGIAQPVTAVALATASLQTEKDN
# Summary of the method: as §1
# ERG = biological target: T4, ERG (Homo sapiens, UniProt P11308 1-479); conditions: protein: recombinant; tags: N-terminal GST; dsDNA, one strand shown
# T4 sequence: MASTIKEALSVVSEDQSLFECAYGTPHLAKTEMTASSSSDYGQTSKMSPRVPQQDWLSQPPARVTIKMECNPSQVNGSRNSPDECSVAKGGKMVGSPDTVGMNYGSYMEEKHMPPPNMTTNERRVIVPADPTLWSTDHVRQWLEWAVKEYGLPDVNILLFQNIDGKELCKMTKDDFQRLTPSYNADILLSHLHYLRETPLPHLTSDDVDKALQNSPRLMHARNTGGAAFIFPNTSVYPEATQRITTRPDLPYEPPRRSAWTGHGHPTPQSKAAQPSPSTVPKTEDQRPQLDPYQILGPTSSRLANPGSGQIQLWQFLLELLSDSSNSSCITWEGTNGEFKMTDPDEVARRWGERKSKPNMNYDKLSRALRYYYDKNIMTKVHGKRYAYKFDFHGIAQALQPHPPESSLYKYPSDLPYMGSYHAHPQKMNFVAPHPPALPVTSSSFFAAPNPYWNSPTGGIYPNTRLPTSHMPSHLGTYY
# Summary of the method: as §1
# ELF1 = ELF1 (Homo sapiens, UniProt P32519 1-619); conditions: protein: recombinant; tags: N-terminal GST; dsDNA, one strand shown
# Sequence of ELF1 (P32519 whole entry): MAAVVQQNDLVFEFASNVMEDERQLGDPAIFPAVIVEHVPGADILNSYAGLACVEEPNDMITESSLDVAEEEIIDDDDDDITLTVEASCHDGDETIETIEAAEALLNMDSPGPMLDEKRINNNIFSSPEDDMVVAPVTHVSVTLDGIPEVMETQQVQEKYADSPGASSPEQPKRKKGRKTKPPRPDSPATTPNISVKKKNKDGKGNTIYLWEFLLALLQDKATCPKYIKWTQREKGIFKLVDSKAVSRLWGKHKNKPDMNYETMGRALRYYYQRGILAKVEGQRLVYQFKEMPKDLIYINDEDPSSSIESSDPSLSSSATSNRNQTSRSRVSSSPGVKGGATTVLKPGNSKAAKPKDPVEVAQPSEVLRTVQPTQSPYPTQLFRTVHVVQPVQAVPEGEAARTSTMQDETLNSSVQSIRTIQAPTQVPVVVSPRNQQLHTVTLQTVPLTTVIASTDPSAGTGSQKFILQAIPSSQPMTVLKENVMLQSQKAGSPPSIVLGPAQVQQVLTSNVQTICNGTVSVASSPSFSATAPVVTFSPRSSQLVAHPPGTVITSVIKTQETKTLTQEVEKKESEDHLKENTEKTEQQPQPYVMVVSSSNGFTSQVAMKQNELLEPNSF
# Summary of the method: as §1
# EHF = biological target: T5, EHF (Homo sapiens, UniProt Q9NZC4 1-300); conditions: protein: recombinant; tags: N-terminal GST; dsDNA, one strand shown
# T5 sequence: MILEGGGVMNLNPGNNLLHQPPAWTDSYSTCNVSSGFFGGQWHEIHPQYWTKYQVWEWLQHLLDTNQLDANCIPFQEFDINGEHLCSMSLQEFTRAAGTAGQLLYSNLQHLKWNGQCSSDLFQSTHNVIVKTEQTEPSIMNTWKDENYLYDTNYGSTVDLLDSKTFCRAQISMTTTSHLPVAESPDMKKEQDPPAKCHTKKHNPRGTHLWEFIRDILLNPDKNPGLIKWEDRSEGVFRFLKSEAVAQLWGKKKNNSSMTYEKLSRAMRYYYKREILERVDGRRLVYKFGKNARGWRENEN
# Summary of the method: as §1
# SPI1 = SPI1 (Homo sapiens, UniProt P17947 1-270); conditions: protein: recombinant; tags: N-terminal GST; dsDNA, one strand shown
# Summary of the method: as §1
# SPIB = SPIB (Homo sapiens, UniProt Q01892 1-262); conditions: protein: recombinant; tags: N-terminal GST; dsDNA, one strand shown
# Sequence of SPIB (Q01892 whole entry): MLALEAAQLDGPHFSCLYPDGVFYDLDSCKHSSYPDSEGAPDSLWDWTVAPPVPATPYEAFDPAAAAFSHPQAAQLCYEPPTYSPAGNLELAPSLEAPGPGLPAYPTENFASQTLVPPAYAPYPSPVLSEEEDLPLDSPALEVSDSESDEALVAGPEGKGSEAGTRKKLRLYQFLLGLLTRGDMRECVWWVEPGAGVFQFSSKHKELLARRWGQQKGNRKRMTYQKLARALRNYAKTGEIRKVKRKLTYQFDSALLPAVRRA
# Summary of the method: as §1
# ELK3 = biological target: T6, ELK3 (Homo sapiens, UniProt P41970 1-407); conditions: protein: recombinant; tags: N-terminal GST; dsDNA, one strand shown
# T6 sequence: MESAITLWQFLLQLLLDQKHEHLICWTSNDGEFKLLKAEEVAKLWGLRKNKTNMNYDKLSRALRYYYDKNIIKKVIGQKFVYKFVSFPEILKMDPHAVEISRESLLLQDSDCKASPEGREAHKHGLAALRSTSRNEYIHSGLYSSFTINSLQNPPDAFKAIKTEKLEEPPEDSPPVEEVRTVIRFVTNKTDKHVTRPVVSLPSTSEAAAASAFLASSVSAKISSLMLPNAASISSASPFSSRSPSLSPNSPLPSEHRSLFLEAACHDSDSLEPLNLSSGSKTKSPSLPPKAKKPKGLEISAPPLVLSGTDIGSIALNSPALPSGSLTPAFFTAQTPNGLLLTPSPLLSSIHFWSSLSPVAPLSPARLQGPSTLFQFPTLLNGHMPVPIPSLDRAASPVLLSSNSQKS
# Summary of the method: as §1
# ETV5 = ETV5 (Homo sapiens, UniProt P41161 1-510); conditions: protein: recombinant; tags: N-terminal GST; dsDNA, one strand shown
# Sequence of ETV5 (P41161 whole entry): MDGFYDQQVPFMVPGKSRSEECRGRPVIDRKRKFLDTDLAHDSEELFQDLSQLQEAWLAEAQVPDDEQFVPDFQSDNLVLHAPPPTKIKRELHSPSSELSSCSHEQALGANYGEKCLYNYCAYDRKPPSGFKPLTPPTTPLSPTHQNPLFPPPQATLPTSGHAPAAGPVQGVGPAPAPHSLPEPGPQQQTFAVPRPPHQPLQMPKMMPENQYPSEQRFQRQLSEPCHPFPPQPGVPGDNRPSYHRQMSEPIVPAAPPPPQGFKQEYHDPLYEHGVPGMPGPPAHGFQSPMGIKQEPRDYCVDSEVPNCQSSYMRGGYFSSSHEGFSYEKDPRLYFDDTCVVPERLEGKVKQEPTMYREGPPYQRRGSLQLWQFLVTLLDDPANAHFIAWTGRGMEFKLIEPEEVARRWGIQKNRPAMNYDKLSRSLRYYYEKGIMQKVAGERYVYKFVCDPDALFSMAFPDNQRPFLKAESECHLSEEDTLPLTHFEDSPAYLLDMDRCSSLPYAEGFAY
# Summary of the method: as §1
# HSF1 = HSF1 (Homo sapiens, UniProt Q00613 1-529); conditions: protein: recombinant; tags: N-terminal GST; chain copies: 3; dsDNA, one strand shown
# Sequence of HSF1 (Q00613 whole entry): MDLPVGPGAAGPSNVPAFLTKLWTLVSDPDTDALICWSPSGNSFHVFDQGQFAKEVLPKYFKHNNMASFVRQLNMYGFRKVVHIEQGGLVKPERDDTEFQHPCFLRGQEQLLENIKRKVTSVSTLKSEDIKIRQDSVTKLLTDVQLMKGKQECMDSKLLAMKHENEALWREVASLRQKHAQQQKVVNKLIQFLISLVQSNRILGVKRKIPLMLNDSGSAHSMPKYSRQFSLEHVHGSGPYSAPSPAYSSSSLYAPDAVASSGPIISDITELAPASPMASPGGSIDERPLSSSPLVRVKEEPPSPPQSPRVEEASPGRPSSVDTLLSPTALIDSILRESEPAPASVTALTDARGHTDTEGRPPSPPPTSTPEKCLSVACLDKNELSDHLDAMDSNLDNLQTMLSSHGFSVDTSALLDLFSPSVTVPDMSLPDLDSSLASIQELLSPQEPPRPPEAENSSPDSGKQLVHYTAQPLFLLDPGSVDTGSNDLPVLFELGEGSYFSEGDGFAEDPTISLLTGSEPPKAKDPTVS
# Summary of the method: as §1
# SPIC = biological target: T7, SPIC (Homo sapiens, UniProt Q8N5J4 1-248); conditions: protein: recombinant; tags: N-terminal GST; dsDNA, one strand shown
# T7 sequence: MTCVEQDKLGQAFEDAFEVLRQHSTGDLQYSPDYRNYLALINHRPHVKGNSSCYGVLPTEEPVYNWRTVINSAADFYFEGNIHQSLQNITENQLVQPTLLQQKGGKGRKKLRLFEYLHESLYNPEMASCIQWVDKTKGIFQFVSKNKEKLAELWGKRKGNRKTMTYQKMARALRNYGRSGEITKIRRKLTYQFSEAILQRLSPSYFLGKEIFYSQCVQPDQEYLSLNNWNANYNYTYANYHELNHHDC
# Summary of the method: as §1
# ELF4 = ELF4 (Homo sapiens, UniProt Q99607 1-663); conditions: protein: recombinant; tags: N-terminal GST; dsDNA, one strand shown
# Sequence of ELF4 (Q99607 whole entry): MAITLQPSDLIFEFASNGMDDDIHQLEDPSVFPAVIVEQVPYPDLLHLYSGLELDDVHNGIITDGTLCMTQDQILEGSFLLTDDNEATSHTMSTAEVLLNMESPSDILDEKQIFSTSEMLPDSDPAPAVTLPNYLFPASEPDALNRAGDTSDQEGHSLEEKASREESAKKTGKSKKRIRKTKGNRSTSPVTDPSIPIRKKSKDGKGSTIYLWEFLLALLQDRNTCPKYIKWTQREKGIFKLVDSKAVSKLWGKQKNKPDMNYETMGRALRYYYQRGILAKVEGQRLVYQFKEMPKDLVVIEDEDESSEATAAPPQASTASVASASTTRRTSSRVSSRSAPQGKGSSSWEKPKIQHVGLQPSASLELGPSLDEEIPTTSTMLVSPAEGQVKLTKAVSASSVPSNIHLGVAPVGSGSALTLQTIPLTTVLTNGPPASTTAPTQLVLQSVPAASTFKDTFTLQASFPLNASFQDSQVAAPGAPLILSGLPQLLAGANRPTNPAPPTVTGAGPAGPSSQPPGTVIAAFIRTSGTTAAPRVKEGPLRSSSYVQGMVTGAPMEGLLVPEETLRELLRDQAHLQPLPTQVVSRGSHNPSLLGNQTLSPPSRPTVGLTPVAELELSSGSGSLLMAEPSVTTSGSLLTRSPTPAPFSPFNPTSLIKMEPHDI
# Summary of the method: as §1
# ELK4 = biological target: T8, ELK4 (Homo sapiens, UniProt P28324-2 1-405); conditions: protein: recombinant; tags: N-terminal GST; dsDNA, one strand shown
# T8 sequence: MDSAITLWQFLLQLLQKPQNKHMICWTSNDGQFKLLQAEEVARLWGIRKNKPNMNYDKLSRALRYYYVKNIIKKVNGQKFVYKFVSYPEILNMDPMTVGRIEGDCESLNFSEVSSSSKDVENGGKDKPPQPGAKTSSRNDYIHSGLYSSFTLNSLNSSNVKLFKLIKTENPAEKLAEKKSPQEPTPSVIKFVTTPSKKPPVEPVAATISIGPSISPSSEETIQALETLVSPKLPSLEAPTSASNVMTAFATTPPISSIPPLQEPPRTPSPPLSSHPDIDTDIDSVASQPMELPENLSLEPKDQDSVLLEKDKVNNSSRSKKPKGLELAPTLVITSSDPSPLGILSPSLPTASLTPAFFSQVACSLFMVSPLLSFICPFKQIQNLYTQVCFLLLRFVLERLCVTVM
# Summary of the method: as §1
# ETV2 = biological target: T9, ETV2 (Homo sapiens, UniProt O00321 1-342); conditions: protein: recombinant; tags: N-terminal GST; dsDNA, one strand shown
# T9 sequence: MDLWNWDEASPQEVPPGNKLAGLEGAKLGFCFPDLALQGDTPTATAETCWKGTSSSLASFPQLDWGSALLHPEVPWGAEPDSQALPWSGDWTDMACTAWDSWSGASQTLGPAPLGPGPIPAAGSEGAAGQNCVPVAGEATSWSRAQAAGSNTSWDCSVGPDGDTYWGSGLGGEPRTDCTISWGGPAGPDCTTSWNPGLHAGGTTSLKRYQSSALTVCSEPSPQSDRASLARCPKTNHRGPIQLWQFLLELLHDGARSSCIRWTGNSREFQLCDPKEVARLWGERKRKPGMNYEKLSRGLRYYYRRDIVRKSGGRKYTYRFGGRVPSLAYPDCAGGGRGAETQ
# Summary of the method: as §1
# ELF3 = biological target: T10, ELF3 (Homo sapiens, UniProt P78545 1-371); conditions: protein: recombinant; tags: N-terminal GST; dsDNA, one strand shown
# T10 sequence: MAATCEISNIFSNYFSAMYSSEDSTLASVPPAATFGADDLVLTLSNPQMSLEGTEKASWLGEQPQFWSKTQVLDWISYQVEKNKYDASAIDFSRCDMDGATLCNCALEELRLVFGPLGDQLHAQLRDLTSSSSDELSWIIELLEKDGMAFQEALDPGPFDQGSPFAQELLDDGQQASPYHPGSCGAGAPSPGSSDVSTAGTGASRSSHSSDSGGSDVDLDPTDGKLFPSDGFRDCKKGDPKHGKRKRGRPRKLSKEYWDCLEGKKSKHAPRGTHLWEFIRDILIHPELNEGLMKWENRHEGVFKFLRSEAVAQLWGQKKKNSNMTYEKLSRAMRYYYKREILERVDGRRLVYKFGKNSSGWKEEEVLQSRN
# Summary of the method: as §1
# CRX = CRX (Homo sapiens, UniProt O43186 1-299); conditions: protein: recombinant; tags: N-terminal GST; dsDNA, one strand shown
# Sequence of CRX (O43186 whole entry): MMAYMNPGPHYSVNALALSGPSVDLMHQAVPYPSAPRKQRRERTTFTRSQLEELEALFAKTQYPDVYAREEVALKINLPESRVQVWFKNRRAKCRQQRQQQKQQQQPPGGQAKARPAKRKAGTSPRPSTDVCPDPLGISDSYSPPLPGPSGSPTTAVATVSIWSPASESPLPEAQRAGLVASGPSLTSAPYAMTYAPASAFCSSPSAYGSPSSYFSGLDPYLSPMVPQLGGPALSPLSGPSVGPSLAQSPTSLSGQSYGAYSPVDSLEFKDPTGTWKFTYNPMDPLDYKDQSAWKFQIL
# Summary of the method: as §1
# ETV1 = ETV1 (Homo sapiens, UniProt P50549 1-477); conditions: protein: recombinant; tags: N-terminal GST; dsDNA, one strand shown
# Sequence of ETV1 (P50549 whole entry): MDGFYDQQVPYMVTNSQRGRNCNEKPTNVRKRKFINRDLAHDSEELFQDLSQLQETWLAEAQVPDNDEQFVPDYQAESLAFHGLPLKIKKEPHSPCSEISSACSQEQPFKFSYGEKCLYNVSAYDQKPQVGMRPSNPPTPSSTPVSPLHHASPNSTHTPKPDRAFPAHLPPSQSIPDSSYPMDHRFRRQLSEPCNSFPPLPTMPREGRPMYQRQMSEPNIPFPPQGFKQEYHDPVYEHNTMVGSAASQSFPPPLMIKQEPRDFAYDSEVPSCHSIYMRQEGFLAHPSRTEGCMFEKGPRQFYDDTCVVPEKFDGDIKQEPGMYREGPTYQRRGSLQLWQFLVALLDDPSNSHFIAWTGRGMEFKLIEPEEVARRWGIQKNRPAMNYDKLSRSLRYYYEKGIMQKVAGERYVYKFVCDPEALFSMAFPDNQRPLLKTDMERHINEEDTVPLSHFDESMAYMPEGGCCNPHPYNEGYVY
# Summary of the method: as §1
sequence,measurement,setting,value
TAGAAG,binding signal,FLI1,"1.05 fold enrichment (6-mer frequency, TF over GST control)"
same,binding signal,ELK1,"1.19 fold enrichment (6-mer frequency, TF over GST control)"
same,binding signal,GABPA,"1.15 fold enrichment (6-mer frequency, TF over GST control)"
same,binding signal,ERG,"1.19 fold enrichment (6-mer frequency, TF over GST control)"
same,binding signal,ELF1,"1.23 fold enrichment (6-mer frequency, TF over GST control)"
same,binding signal,EHF,"1.15 fold enrichment (6-mer frequency, TF over GST control)"
same,binding signal,SPI1,"1.24 fold enrichment (6-mer frequency, TF over GST control)"
same,binding signal,SPIB,"1.24 fold enrichment (6-mer frequency, TF over GST control)"
same,binding signal,ELK3,"1.13 fold enrichment (6-mer frequency, TF over GST control)"
same,binding signal,ETV5,"1.08 fold enrichment (6-mer frequency, TF over GST control)"
same,binding signal,HSF1,"2.77 fold enrichment (6-mer frequency, TF over GST control)"
same,binding signal,SPIC,"1.31 fold enrichment (6-mer frequency, TF over GST control)"
same,binding signal,ELF4,"1.19 fold enrichment (6-mer frequency, TF over GST control)"
same,binding signal,ELK4,"1.16 fold enrichment (6-mer frequency, TF over GST control)"
same,binding signal,ETV2,"1.18 fold enrichment (6-mer frequency, TF over GST control)"
same,binding signal,ELF3,"1.18 fold enrichment (6-mer frequency, TF over GST control)"
same,binding signal,CRX,"1.72 fold enrichment (6-mer frequency, TF over GST control)"
same,binding signal,ETV1,"1.06 fold enrichment (6-mer frequency, TF over GST control)"
